Source: PubChem BioAssay (NCATS)
Records with an inconclusive call do not appear. The source made the active and inactive calls. The call rests on the fitted dose curve; in most records, active means well fitted curve in the direction sought with a large enough effect; inconclusive means small, poorly fitted or top-dose-only effect, or another doubt; inactive means no such curve, though single readings can be large; an effect the other way counts as inactive or inconclusive.

Experiments:
[1] = Quantitative High-Throughput drug screen in 47 multiple myeloma cell lines against the NCATS MIPE library collection: INA6_PLB cell viability assay (AID 1918965; further: nearly all actives have a fitted effect of over 55% in size)
Procedure, shortened: (§1)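 Approved and investigational drugs from MIPE 4.0 were added by pin tool to 500 cells per well. After 48 hours at 37C, ATP-based CellTiter-Glo luminescence indicated remaining viability.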

[2] = Quantitative High-Throughput drug screen in 47 multiple myeloma cell lines against the NCATS MIPE library collection: JJN3_DSMZ cell viability assay (AID 1918966; further: nearly all actives have a fitted effect of over 50% in size)
Procedure, shortened: (§2)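 CellTiter-Glo luminescence (ATP) after 48 h compound exposure, 37C/5% CO2; 500 cells/well; MIPE 4.0 approved/investigational drugs pinned in; DMSO = 100%, media only = 0% viability.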

[3] = Quantitative High-Throughput drug screen in 47 multiple myeloma cell lines against the NCATS MIPE library collection: H1112_PLB cell viability assay (AID 1918967; further: nearly all actives have a fitted effect of over 30% in size)
Procedure, shortened: as §2

[4] = Quantitative High-Throughput drug screen in 47 multiple myeloma cell lines against the NCATS MIPE library collection: Karpas25_ECACC cell viability assay (AID 1918968; further: nearly all actives have a fitted effect of over 35% in size)
Procedure, shortened: as §2

[5] = Quantitative High-Throughput drug screen in 47 multiple myeloma cell lines against the NCATS MIPE library collection: KMS27_JCRB cell viability assay (AID 1918970); settings: KMS27 myeloma cells, CellTiter-Glo ATP viability, 48 h; viability (% of DMSO): at 45.8 µM (top of the series); further: nearly all actives have a fitted effect of over 30% in size
Procedure, shortened: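 ATP-based viability (CellTiter-Glo luminescence) is measured in cells treated 48 h with approved and investigational drugs at 37 °C. Controls are DMSO-only wells for full viability and media-only wells for none.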

[6] = Quantitative High-Throughput drug screen in 47 multiple myeloma cell lines against the NCATS MIPE library collection: KMS12BM_JCRB cell viability assay (AID 1918971); further: nearly all actives have a fitted effect of over 35% in size
Procedure, shortened: (§3)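 Inhibition of cell viability is measured here. Each line was plated at 500 cells per well, treated with MIPE 4.0 drugs, kept 48 hours at 37C, then assayed for ATP content by CellTiter-Glo luminescence.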

[7] = Quantitative High-Throughput drug screen in 47 multiple myeloma cell lines against the NCATS MIPE library collection: KMS12PE_JCRB cell viability assay (AID 1918972); further: nearly all actives have a fitted effect of over 30% in size
Procedure, shortened: as §1

[8] = Quantitative High-Throughput drug screen in 47 multiple myeloma cell lines against the NCATS MIPE library collection: KMS20_JCRB cell viability assay (AID 1918973); further: nearly all actives have a fitted effect of over 45% in size
Procedure, shortened: as §2

[9] = Quantitative High-Throughput drug screen in 47 multiple myeloma cell lines against the NCATS MIPE library collection: KMS26_JCRB cell viability assay (AID 1918975); further: nearly all actives have a fitted effect of over 45% in size
Procedure, shortened: as §3

[10] = Quantitative High-Throughput drug screen in 47 multiple myeloma cell lines against the NCATS MIPE library collection: NCIH929_DSMZ cell viability assay (AID 1918978); further: nearly all actives have a fitted effect of over 35% in size
Procedure, shortened: (§4)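 MIPE 4.0 approved/investigational drugs; 500 cells/well; 48 h 37 °C humidified 5% CO2; CTG luminescence readout; DMSO = 100%, media = 0% viability.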

[11] = Quantitative High-Throughput drug screen in 47 multiple myeloma cell lines against the NCATS MIPE library collection: MM1S_ATCC cell viability assay (AID 1918980); further: nearly all actives have a fitted effect of over 45% in size
Procedure, shortened: as §4

[12] = Quantitative High-Throughput drug screen in 47 multiple myeloma cell lines against the NCATS MIPE library collection: MM1R_ATCC cell viability assay (AID 1918981); further: nearly all actives have a fitted effect of over 35% in size
Procedure, shortened: as §4

[13] = Quantitative High-Throughput drug screen in 47 multiple myeloma cell lines against the NCATS MIPE library collection: KMS28PE_JCRB cell viability assay (AID 1918983); further: nearly all actives have a fitted effect of over 35% in size
Procedure, shortened: as §4

[14] = Quantitative High-Throughput drug screen in 47 multiple myeloma cell lines against the NCATS MIPE library collection: L363_DSMZ cell viability assay (AID 1918984); further: nearly all actives have a fitted effect of over 40% in size
Procedure, shortened: as §4

[15] = Quantitative High-Throughput drug screen in 47 multiple myeloma cell lines against the NCATS MIPE library collection: OCIMY1_PLB cell viability assay (AID 1918979); further: nearly all actives have a fitted effect of over 35% in size
Procedure, shortened: as §4

[16] = Quantitative High-Throughput drug screen in 47 multiple myeloma cell lines against the NCATS MIPE library collection: LP1_DSMZ cell viability assay (AID 1918982); further: nearly all actives have a fitted effect of over 35% in size
Procedure, shortened: as §4

[17] = Quantitative High-Throughput drug screen in 47 multiple myeloma cell lines against the NCATS MIPE library collection: KMS34_JCRB cell viability assay (AID 1918985); further: nearly all actives have a fitted effect of over 40% in size
Procedure, shortened: as §4

[18] = Quantitative High-Throughput drug screen in 47 multiple myeloma cell lines against the NCATS MIPE library collection: KMS21BM_JCRB cell viability assay (AID 1918974); settings: ATP luminescence, 48 h; viability: at 45.8 µM (top of the series)
Procedure, shortened: as §2

[19] = Quantitative High-Throughput drug screen in 47 multiple myeloma cell lines against the NCATS MIPE library collection: MOLP8_DSMZ cell viability assay (AID 1918977); further: nearly all actives have a fitted effect of over 45% in size
Procedure, shortened: as §4

[20] = Quantitative High-Throughput drug screen in 47 multiple myeloma cell lines against the NCATS MIPE library collection: MMM1_PLB cell viability assay (AID 1918976); further: nearly all actives have a fitted effect of over 35% in size
Procedure, shortened: as §4

Measured: Potency
Potency means the concentration at half of the fitted maximal effect.

COc1cc([C@@H]2c3cc4c(cc3[C@H](O)[C@H]3COC(=O)[C@@H]23)OCO4)cc(OC)c1OC
active: [1] 0.148 µM | [2] 0.526 µM | [3] 0.526 µM | [4] 0.187 µM | [5] 0.0526 µM | [6] 0.148 µM | [7] 0.118 µM | [8] 1.32 µM | [9] 0.372 µM | [10] 0.59 µM | [11] 0.833 µM | [12] 0.526 µM | [13] 0.148 µM | [14] 0.0662 µM

CC(C=CC1=C(C)CCCC1(C)C)=CC=CC(C)=CC(=O)Nc1ccc(O)cc1
active: [1] 13.6 µM | [2] 21.5 µM | [3] 19.1 µM | [4] 12.1 µM | [5] 8.55 µM | [6] 17.1 µM | [7] 3.82 µM | [8] 15.2 µM | [9] 19.1 µM | [10] 21.5 µM | [15] 21.5 µM | [11] 48.1 µM | [12] 17.1 µM | [16] 17.1 µM | [13] 21.5 µM | [17] 17.1 µM

O=C(Nc1nnc(-c2ccco2)o1)c1cc(-c2ccccc2)nc2ccccc12
active: [1] 16.6 µM | [2] 20.9 µM | [3] 18.7 µM | [4] 18.7 µM | [5] 16.6 µM | [6] 23.5 µM | [7] 18.7 µM | [8] 16.6 µM | [18] 23.5 µM | [10] 18.7 µM

COc1cccc2c1C(=O)c1c(O)c3c(c(O)c1C2=O)C[C@@](O)(C(=O)CO)C[C@@H]3O[C@H]1C[C@H](N)[C@H](OC2CCCCO2)[C@H](C)O1 (stereo not given in full)
inactive: [5] | [7] | [14]
active: [1] 0.469 µM | [2] 1.87 µM | [3] 1.48 µM | [4] 1.05 µM | [6] 2.09 µM | [8] 1.18 µM | [9] 2.96 µM | [19] 1.18 µM | [10] 0.935 µM | [15] 14.8 µM | [11] 0.132 µM | [12] 0.296 µM | [13] 2.64 µM | [17] 2.64 µM

COc1ccc(S(=O)(=O)Nc2cc(-c3c(O)ccc4ccccc34)c(O)c3ccccc23)cc1
active: [1] 2.96 µM | [2] 8.33 µM | [3] 9.35 µM | [4] 5.26 µM | [5] 14.8 µM | [6] 26.4 µM | [7] 13.2 µM | [8] 9.35 µM | [18] 18.7 µM | [9] 14.8 µM | [19] 7.43 µM | [10] 3.32 µM | [15] 10.5 µM | [11] 2.35 µM | [12] 23.5 µM | [16] 16.6 µM | [14] 2.64 µM | [17] 10.5 µM

CCS(=O)(=O)Nc1ccc2[nH]c(O)c(C(=Nc3ccc(CN4CCCCC4)cc3)c3ccccc3)c2c1
active: [1] 0.469 µM | [2] 0.743 µM | [3] 4.69 µM | [4] 0.235 µM | [5] 0.132 µM | [6] 13.2 µM | [7] 0.148 µM | [8] 0.296 µM | [9] 0.469 µM | [20] 0.209 µM | [10] 0.105 µM | [15] 5.9 µM | [11] 0.469 µM | [12] 0.526 µM | [16] 7.43 µM | [13] 1.05 µM | [14] 0.0526 µM | [17] 0.935 µM

C[C@H](NCc1ccc(OCc2cccc(F)c2)cc1)C(N)=O
active: [1] 1.32 µM | [2] 8.33 µM | [3] 5.9 µM | [4] 2.35 µM | [5] 1.66 µM | [6] 8.33 µM | [7] 1.87 µM | [8] 2.35 µM | [9] 18.7 µM | [20] 11.8 µM | [19] 2.64 µM | [15] 10.5 µM | [11] 9.35 µM | [12] 7.43 µM | [16] 11.8 µM | [13] 9.35 µM | [14] 1.48 µM | [17] 10.5 µM

c1cc(N[C@@H]2CCNC2)nc(-c2cnc3ccc(-c4cn[nH]c4)cn23)c1
inactive: [15]
active: [1] 0.935 µM | [2] 5.9 µM | [3] 11.8 µM | [4] 5.9 µM | [5] 2.64 µM | [6] 16.6 µM | [7] 16.6 µM | [8] 11.8 µM | [9] 14.8 µM | [19] 2.96 µM | [10] 13.2 µM | [12] 20.9 µM | [13] 16.6 µM | [14] 7.43 µM

C=Cc1c(C)c2cc3nc(cc4[nH]c(cc5nc(cc1[nH]2)C(C)=C5CCC(=O)O)c(CCC(=O)OC)c4C)[C@@]1(C)C3=CC=C(C(=O)OC)[C@H]1C(=O)OC
active: [1] 0.209 µM | [2] 0.0296 µM | [3] 0.235 µM | [4] 0.132 µM | [5] 0.132 µM | [6] 0.187 µM | [7] 0.187 µM | [8] 0.148 µM | [9] 0.743 µM | [20] 0.332 µM | [19] 2.09 µM | [10] 0.0833 µM | [15] 2.35 µM | [11] 0.0526 µM | [12] 0.0935 µM | [16] 1.05 µM | [13] 0.743 µM | [14] 0.526 µM | [17] 0.743 µM
